PubChem BioAssay (NCATS)
Values joined by “and” are separate entries in the source; they are usually repeats but may differ in a detail not shown here. Equal values may be shown once. Unmarked numbers belong to inactive results. Results filed as inconclusive are left out. Where a call stands in place of a potency, no number is given. A structure can be active in one record and inactive in another. Active and inactive are the calls of the source. Unless noted, the call rests on the fitted dose curve; in most records, active means well fitted curve in the direction sought with a large enough effect; inconclusive means small, poorly fitted or top-dose-only effect, or another doubt; inactive means no such curve, though single readings can be large; an effect the other way counts as inactive or inconclusive.

How the values were obtained:
CASKI = assay: Primary qHTS to identify gynecologic anti-cancer compounds using libraries of approved drugs and bioactive compounds (AID 1345084); conditions: Gynecologic cancer cell panel viability, ATPlite luminescence, 48 h; series mostly up to 57.5 µM; further: nearly all actives have a fitted effect of over 55% in size; further: potency means the concentration at half of the fitted maximal effect
Outline: (§1)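 Cells, 1,000 per well, plated 16 h, then exposed 48 h at 37 C to compounds. Viability by ATPlite luminescence after 15 min at room temperature.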

Es-2 = assay: as above; conditions: Gynecologic cancer cell panel viability, ATPlite luminescence, 48 h; series mostly up to 57.5 µM
Outline: as §1

HeLa = assay: as above; conditions: Gynecologic cancer cell panel viability, ATPlite luminescence, 48 h; series mostly up to 57.5 µM
Outline: as §1

Hek293T = assay: as above; conditions: Gynecologic cancer cell panel viability, ATPlite luminescence, 48 h, control line for the selectivity index; series mostly up to 57.5 µM
Outline: as §1

JEG-3 = assay: as above; conditions: Gynecologic cancer cell panel viability, ATPlite luminescence, 48 h; series mostly up to 57.5 µM
Outline: as §1

OV90 = assay: as above; conditions: Gynecologic cancer cell panel viability, ATPlite luminescence, 48 h; series mostly up to 57.5 µM
Outline: as §1

PA-1 = assay: as above; conditions: Gynecologic cancer cell panel viability, ATPlite luminescence, 48 h; series mostly up to 57.5 µM
Outline: as §1

SKOV3 = assay: as above; conditions: Gynecologic cancer cell panel viability, ATPlite luminescence, 48 h; series mostly up to 57.5 µM
Outline: as §1

Tov-21-G = assay: as above; conditions: Gynecologic cancer cell panel viability, ATPlite luminescence, 48 h; series mostly up to 57.5 µM
Outline: as §1

Tov112D = assay: as above; conditions: Gynecologic cancer cell panel viability, ATPlite luminescence, 48 h; series mostly up to 57.5 µM
Outline: as §1

[1] = Drug repurposing screens with cells derived from glioblastoma tumor samples (AID 1345199); conditions: GBM patient neurospheres viability, ATP luminescence, 48 h; further: nearly all actives have a fitted effect of over 40% in size; further: potency means the concentration at half of the fitted maximal effect
Outline: (§2)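 Primary testing used CD133+ neurospheres from four GBM patients, seven concentrations, 48 h exposure and ATP-based viability; confirmation added three slower-growing patient lines.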

astro = assay: as above; conditions: viability, ATP luminescence, 48 h; series mostly up to 45.9 µM
Outline: as §2

[2] = biological target: Nuclear receptor subfamily 1 group I member 2 (Rattus norvegicus) (UniProt Q9R1A7); assay: qHTS assay for small molecule activators of the rat pregnane X receptor (rPXR) signaling pathway (AID 651751; call rule not given here); conditions: rPXR reporter cells, luciferase (One-Glo), 24 h
[3] = qHTS assay for small molecule activators of the human pregnane X receptor (PXR) signaling pathway (AID 720659; call rule not given here)
[4] = qHTS assay to identify inhibitors of the type 1 interferon - major histocompatibility complex class I in skeletal muscle: Counter screen cell viability and HiBit confirmation (AID 1347412); conditions: iHSKM muscle cells + IFN-b, HiBiT or CellTiter-Glo, 24 h; for activity change, negative = inhibition: Viability, at 45.9 µM (top of the series); further: potency means the concentration at half of the fitted maximal effect; on all read-outs here: nearly all actives have a fitted effect of over 60% in size
Outline: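 CRISPR HLA-B*08:01-HiBit immortalized human myoblasts (C25cl48) stimulated with 4 ng/ml IFN-beta and compounds (12-point 1:3, top 46 uM final) for 24 h at 37 C. Duplicate plates read by HiBit lytic luminescence or CellTiter Glo ATP.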

[5] = at 45.9 µM (top of the series), tumour line B
[6] = at 45.9 µM (top of the series), tumour line D
[7] = at 46 µM (top of the series), tumour line A
[8] = at 46.1 µM (top of the series), tumour line C

Chain of Nuclear receptor subfamily 1 group I member 2 (Rattus norvegicus) (Q9R1A7 whole entry, looked up): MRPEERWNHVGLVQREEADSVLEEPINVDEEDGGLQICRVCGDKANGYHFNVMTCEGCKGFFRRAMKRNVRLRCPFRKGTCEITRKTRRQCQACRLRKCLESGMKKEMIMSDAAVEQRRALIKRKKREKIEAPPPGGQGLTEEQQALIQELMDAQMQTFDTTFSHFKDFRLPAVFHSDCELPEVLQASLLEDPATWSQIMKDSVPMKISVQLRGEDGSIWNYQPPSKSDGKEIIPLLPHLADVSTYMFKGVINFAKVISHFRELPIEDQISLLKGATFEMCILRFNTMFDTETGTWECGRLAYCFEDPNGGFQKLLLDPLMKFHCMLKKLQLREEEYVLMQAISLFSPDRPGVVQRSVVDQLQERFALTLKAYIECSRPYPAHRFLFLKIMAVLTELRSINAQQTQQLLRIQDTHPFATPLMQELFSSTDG

CC(C)(C)NCC(O)COc1ccc(NC(=O)NC2CCCCC2)cc1 (centres undefined)
Potency (CASKI): inactive | Potency (Es-2): inactive | Potency (HeLa): inactive | Potency (Hek293T): inactive | Potency (JEG-3): inactive | Potency (OV90): inactive | Potency (PA-1): inactive | Potency (SKOV3): inactive | Potency (Tov-21-G): inactive | Potency (Tov112D): inactive | activity, negative = cell killing [1, 5]: -25.7% | Potency ([1]; tumour line A): 31.6 µM (active) | Potency (astro): inactive

O=S(=O)(O)c1cc(I)c(O)c2ncccc12
Potency (CASKI): inactive | Potency (Es-2): inactive | Potency (HeLa): inactive | Potency (Hek293T): inactive | Potency (JEG-3): inactive | Potency (OV90): inactive | Potency (PA-1): inactive | Potency (SKOV3): inactive | Potency (Tov-21-G): inactive | Potency (Tov112D): inactive | activity, negative = cell killing [1, 5]: -21.6% | activity, negative = cell killing [1, 6]: -2.75% | Potency (astro): inactive

CCCCCCCCCCCCCCCC(=O)NCCO
Potency (CASKI): inactive | Potency (Es-2): inactive | Potency (HeLa): inactive | Potency (Hek293T): inactive | Potency (JEG-3): inactive | Potency (OV90): inactive | Potency (PA-1): inactive | Potency (Tov-21-G): inactive | Potency (Tov112D): inactive | activity, negative = cell killing [1, 5]: 0.41% | activity, negative = cell killing [1, 6]: -8.68% | activity, negative = cell killing [1, 7]: -19.5% | activity, negative = cell killing [1, 8]: -10.8% | Potency (astro): inactive

CCCCCCCCCCCCCCCCCCOCC(O)CO (centres undefined)
Potency (CASKI): inactive | Potency (Es-2): inactive | Potency (HeLa): inactive | Potency (Hek293T): inactive | Potency (JEG-3): inactive | Potency (OV90): inactive | Potency (PA-1): inactive | Potency (SKOV3): inactive | Potency (Tov-21-G): inactive | Potency (Tov112D): inactive | Potency (astro): inactive

C[C@]12C[C@H](O)[C@H]3[C@@H](CCC4=CC(=O)CC[C@@]43C)[C@@H]1CC[C@@H]2C(=O)CO
Potency (CASKI): inactive | Potency (Es-2): inactive | Potency (HeLa): 20 µM (active) | Potency (Hek293T): inactive | Potency (JEG-3): inactive | Potency (OV90): inactive | Potency (PA-1): inactive | Potency (SKOV3): inactive | Potency (Tov-21-G): inactive | Potency (Tov112D): inactive | activity, negative = cell killing [1, 5]: -17.6% | activity, negative = cell killing [1, 6]: -22.1% | Potency (astro): inactive

NCCNCCNCCNCCN
activity change, negative = cytotoxicity (CASKI): 1.72% [at 11.6 µM] | activity change, negative = cytotoxicity (Es-2): -5.14% [at 11.6 µM] | activity change, negative = cytotoxicity (HeLa): 8.61% [at 11.6 µM] | activity change, negative = cytotoxicity (Hek293T): -2.17% [at 11.6 µM] | activity change, negative = cytotoxicity (JEG-3): -3.13% [at 11.6 µM] | activity change, negative = cytotoxicity (OV90): 8.86% [at 11.6 µM] | activity change, negative = cytotoxicity (PA-1): 20.4% [at 11.6 µM] | activity change, negative = cytotoxicity (SKOV3): 0% [at 11.6 µM] | activity change, negative = cytotoxicity (Tov-21-G): -0.438% [at 11.6 µM] | activity change, negative = cytotoxicity (Tov112D): 0.19% [at 11.6 µM] | activity, negative = cell killing [1, 5]: -23.1% | activity, negative = cell killing [1, 6]: -12.1% | activity, negative = cell killing [1, 8]: 1.79% | Potency (astro): inactive | max response [2]: -1.57% and 1.12% | outcome [3]: inactive

Cc1ncc(COP(=O)(O)O)c(C=O)c1O
Potency (CASKI): inactive | Potency (Es-2): inactive | Potency (HeLa): inactive | Potency (Hek293T): inactive | Potency (JEG-3): inactive | Potency (OV90): inactive | Potency (PA-1): inactive | Potency (SKOV3): inactive | Potency (Tov-21-G): inactive | Potency (Tov112D): inactive | Potency (astro): inactive

C[C@](N)(Cc1ccc(O)cc1)C(=O)O
activity change, negative = cytotoxicity (CASKI): 2.23% [at 6.55 µM] | activity change, negative = cytotoxicity (Es-2): -8.81% [at 6.55 µM] | activity change, negative = cytotoxicity (HeLa): 0.756% [at 6.55 µM] | activity change, negative = cytotoxicity (Hek293T): -0.946% [at 6.55 µM] | activity change, negative = cytotoxicity (JEG-3): 2.69% [at 6.55 µM] | activity change, negative = cytotoxicity (OV90): 0.672% [at 6.55 µM] | activity change, negative = cytotoxicity (PA-1): 12.1% [at 6.55 µM] | activity change, negative = cytotoxicity (Tov-21-G): -3.06% [at 6.55 µM] | activity change, negative = cytotoxicity (Tov112D): 0.865% [at 6.55 µM] | activity, negative = cell killing [1, 5]: -4.97% | activity, negative = cell killing [1, 6]: 3.89% | activity, negative = cell killing [1, 7]: -16.9% | activity, negative = cell killing [1, 8]: 0.308% | Potency (astro): inactive

CC(=O)Oc1ccc(C2(c3ccc(OC(C)=O)cc3)C(=O)Nc3ccccc32)cc1
Potency (CASKI): inactive | Potency (Es-2): inactive | Potency (HeLa): inactive | Potency (Hek293T): inactive | Potency (JEG-3): inactive | Potency (OV90): 8.91 µM (active) | Potency (PA-1): inactive | Potency (SKOV3): inactive | activity, negative = cell killing [1, 5]: 0.963% and -11% | activity, negative = cell killing [1, 6]: -19.5% and -4.76% | activity, negative = cell killing [1, 8]: -13% and -13.5% | activity change, negative = inhibition [4]: -23.2%

c1ccc2c(CC3=NCCN3)cccc2c1
Potency (CASKI): inactive | Potency (Es-2): inactive | Potency (HeLa): inactive | Potency (Hek293T): inactive | Potency (JEG-3): inactive | Potency (OV90): inactive | Potency (PA-1): inactive | Potency (SKOV3): inactive | Potency (Tov-21-G): inactive | Potency (Tov112D): inactive | activity, negative = cell killing [1, 6]: -11.3% and -15.4% | activity, negative = cell killing [1, 8]: -1.52% and -0.846% and -3.97% | Potency (astro): inactive

CN(C)CCN(Cc1ccccc1)c1ccccn1
Potency (CASKI): inactive | Potency (Es-2): inactive | Potency (HeLa): inactive | Potency (JEG-3): inactive | Potency (OV90): inactive | Potency (PA-1): inactive | Potency (SKOV3): inactive | Potency (Tov-21-G): inactive | Potency (Tov112D): inactive | activity, negative = cell killing [1, 5]: -8.05% | activity, negative = cell killing [1, 8]: -4.16% | Potency ([1]; tumour line A): 5.62 µM (active) | Potency (astro): inactive

CN(C)CCCO[C@@H]1[C@H]2OC(C)(C)O[C@H]2O[C@@H]1C(O)CO (some centres undefined)
Potency (CASKI): inactive | Potency (Es-2): inactive | Potency (HeLa): inactive | Potency (JEG-3): inactive | Potency (OV90): inactive | Potency (PA-1): inactive | Potency (SKOV3): inactive | Potency (Tov-21-G): inactive | Potency (Tov112D): inactive | activity, negative = cell killing [1, 5]: -1.76% | activity, negative = cell killing [1, 6]: -18.3% | activity, negative = cell killing [1, 8]: -10.9% | Potency (astro): inactive

CC[C@H]1CN2CCc3cc(OC)c(OC)cc3[C@@H]2C[C@@H]1C[C@H]1NCCc2cc(OC)c(OC)cc21
Potency (CASKI): 355 nM (active) | Potency (Es-2): 447 nM (active) | Potency (HeLa): 0.398 µM (active) | Potency (Hek293T): 282 nM (active) | Potency (JEG-3): 11.2 µM (active) | Potency (Tov-21-G): 3.55 µM (active) | Potency (Tov112D): 355 nM (active) | Potency ([4]; HiBiT): 787 nM (active) | activity change, negative = inhibition [4]: -15.7%

CN1CCN(C2Cc3ccccc3Sc3ccc(Cl)cc32)CC1 (centres undefined)
Potency (CASKI): inactive | Potency (Es-2): inactive | Potency (HeLa): inactive | Potency (Hek293T): inactive | Potency (JEG-3): inactive | Potency (PA-1): inactive | Potency (Tov-21-G): inactive | Potency (Tov112D): inactive | Potency (astro): 22.4 µM (active)

CCOC(=O)c1ccc(O)cc1
Potency (CASKI): inactive | Potency (Es-2): inactive | Potency (HeLa): inactive | Potency (Hek293T): inactive | Potency (JEG-3): inactive | Potency (OV90): inactive | Potency (PA-1): inactive | Potency (Tov-21-G): inactive | Potency (Tov112D): inactive | activity, negative = cell killing [1, 5]: -7.74% | activity, negative = cell killing [1, 6]: 6.74% | activity, negative = cell killing [1, 8]: -0.513% | Potency (astro): inactive | max response [2]: 1.86% | outcome [3]: inactive
